Reference: PubChem BioAssay AID1159580 (chemical genetic matrix, 2015)
Hit rate of the full screen: of about 5,500 compounds, about 2,000 (36%) were called active. Not shown: some 18% with an inconclusive outcome. No stated cut-off is given here; in the data, active means normalized growth mostly below about 0.91 (no sharp cut-off); inconclusive means no clear call, values can overlap the other calls; inactive means mostly above about 0.92. This is one part of the list.

Test: chemical genetic growth profiling, strain panel (AID 1159580);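 further: tested at 20 µM; growth read once vehicle control cultures reached saturation at 30 °C; 1 = growth at the plate median or of vehicle wells; lower values mean less growth of the strain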
Conditions: growth OD
[1] = S. cerevisiae deletion strains, locus YHR030C, strain SLT2, active compounds read low
[2] = S. cerevisiae deletion strains, locus YJL187C, strain SWE1, active compounds read low
[3] = S. cerevisiae deletion strains, locus YAL013W, strain DEP1, active compounds read low
[4] = S. cerevisiae deletion strains, locus YAL040C, strain CLN3, active compounds read low
[5] = S. cerevisiae deletion strains, locus YCL061C, strain MRC1 (second series), active compounds read low
[6] = S. cerevisiae deletion strains, locus YDR363W, strain ESC2, active compounds read low
[7] = S. cerevisiae deletion strains, locus YER002W, strain NOP16, active compounds read low
[8] = S. cerevisiae deletion strains, locus YJR075W, strain HOC1, active compounds read low
[9] = S. cerevisiae deletion strains, locus YMR307W, strain GAS1, active compounds read low
[10] = S. cerevisiae deletion strains, locus YNL153C, strain GIM3, active compounds read low
[11] = S. cerevisiae deletion strains, locus YNL175C, strain NOP13, active compounds read low
[12] = S. cerevisiae deletion strains, locus YNL197C, strain WHI3, active compounds read low
[13] = S. cerevisiae deletion strains, locus YNL224C, strain SQS1, active compounds read low
[14] = S. cerevisiae deletion strains, locus YNL322C, strain KRE1, active compounds read low
[15] = S. cerevisiae deletion strains, locus YOR083W, strain WHI5 (second series), active compounds read low
[16] = S. cerevisiae deletion strains, locus YPL055C, strain LGE1, active compounds read low
[17] = S. cerevisiae deletion strains, locus YBR229C, strain ROT2, active compounds read low
[18] = S. cerevisiae deletion strains, locus YDL101C, strain DUN1, active compounds read low
[19] = S. cerevisiae deletion strains, locus YDR150W, strain NUM1, active compounds read low
[20] = S. cerevisiae deletion strains, locus YEL061C, strain CIN8, active compounds read low
[21] = S. cerevisiae deletion strains, locus YGR078C, strain PAC10, active compounds read low
[22] = S. cerevisiae deletion strains, locus YHR087W, strain rtc3, active compounds read low
[23] = S. cerevisiae deletion strains, locus YJR043C, strain POL32, active compounds read low
[24] = S. cerevisiae deletion strains, locus YLR039C, strain RIC1, active compounds read low
[25] = S. cerevisiae deletion strains, locus YLR058C, strain SHM2 (second series), active compounds read low
[26] = S. cerevisiae deletion strains, locus YLR085C, strain ARP6, active compounds read low
[27] = S. cerevisiae deletion strains, locus YLR262C, strain YPT6, active compounds read low
[28] = S. cerevisiae deletion strains, locus YML094W, strain GIM5, active compounds read low
[29] = S. cerevisiae deletion strains, locus YMR219W, strain ESC1, active compounds read low
[30] = S. cerevisiae deletion strains, locus YMR263W, strain SAP30, active compounds read low
[31] = S. cerevisiae deletion strains, locus YNL298W, strain CLA4 (second series), active compounds read low
[32] = S. cerevisiae deletion strains, locus YNR030W, strain Alg12, active compounds read low
[33] = S. cerevisiae deletion strains, locus YPL241C, strain CIN2, active compounds read low
[34] = S. cerevisiae deletion strains, locus YPR135W, strain CTF4, active compounds read low
[35] = S. cerevisiae deletion strains, locus YGR229C, strain SMI1, active compounds read low

Measured: normalized growth

C=CC[C@@H]1/C=C(\C)C[C@H](C)C[C@H](OC)[C@H]2O[C@@](O)(C(=O)C(=O)N3CCCC[C@H]3C(=O)O[C@H](/C(C)=C/[C@@H]3CC[C@@H](O)[C@H](OC)C3)[C@H](C)[C@@H](O)CC1=O)[C@H](C)C[C@@H]2OC
inactive: S. cerevisiae deletion strains, locus YAL030W, strain snc1, active compounds read low 1.02 | S. cerevisiae deletion strains, locus YBR009C, strain hhf1, active compounds read low 0.946 | S. cerevisiae deletion strains, locus YBR023C, strain chs3, active compounds read low 1 | S. cerevisiae deletion strains, locus YBR231C, strain swc5, active compounds read low 0.988 | S. cerevisiae deletion strains, locus YBR279W, strain paf1, active compounds read low 1.03 | S. cerevisiae deletion strains, locus YCL011C, strain gbp2, active compounds read low 0.988 | S. cerevisiae deletion strains, locus YCL069W, strain vba3, active compounds read low 1.02 | S. cerevisiae deletion strains, locus YCR088W, strain abp1, active compounds read low 0.995 | S. cerevisiae deletion strains, locus YDL005C, strain med2, active compounds read low 1.04 | S. cerevisiae deletion strains, locus YDL040C, strain nat1, active compounds read low 1.02 | S. cerevisiae deletion strains, locus YDR001C, strain nth1, active compounds read low 1.04 | S. cerevisiae deletion strains, locus YDR159W, strain sac3, active compounds read low 0.974 | S. cerevisiae deletion strains, locus YDR297W, strain sur2, active compounds read low 1.03 | S. cerevisiae deletion strains, locus YDR334W, strain swr1, active compounds read low 1.1 | S. cerevisiae deletion strains, locus YDR335W, strain msn5, active compounds read low 0.96 | S. cerevisiae deletion strains, locus YEL003W, strain gim4, active compounds read low 0.99 | S. cerevisiae deletion strains, locus YEL037C, strain rad23, active compounds read low 1.04 | S. cerevisiae deletion strains, locus YEL061C, strain CIN8 (second series), active compounds read low 1 | S. cerevisiae deletion strains, locus YER015W, strain faa2, active compounds read low 1.04 | S. cerevisiae deletion strains, locus YER111C, strain swi4, active compounds read low 1.02 | S. cerevisiae deletion strains, locus YGL167C, strain pmr1, active compounds read low 1.06 | S. cerevisiae deletion strains, locus YGL227W, strain vid30, active compounds read low 1.05 | S. cerevisiae deletion strains, locus YGL240W, strain doc1, active compounds read low 1.06 | S. cerevisiae deletion strains, locus YGL253W, strain hxk2, active compounds read low 0.983 | S. cerevisiae deletion strains, locus YHR013C, strain ard1, active compounds read low 0.912 | S. cerevisiae deletion strains, locus YHR027C, strain rpn1, active compounds read low 1.03 | S. cerevisiae deletion strains, locus YHR142W, strain chs7, active compounds read low 0.881 | S. cerevisiae deletion strains, locus YJL092W, strain hpr5, active compounds read low 1.02 | S. cerevisiae deletion strains, locus YJL115W, strain asf1, active compounds read low 1.05 | S. cerevisiae deletion strains, locus YJL154C, strain vps35, active compounds read low 1.04 | S. cerevisiae deletion strains, locus YJL166W, strain qcr8, active compounds read low 0.982 | [2] 1.03 | S. cerevisiae deletion strains, locus YKL160W, strain elf1, active compounds read low 0.956 | S. cerevisiae deletion strains, locus YKR026C, strain gcn3, active compounds read low 1.04 | S. cerevisiae deletion strains, locus YKR091W, strain srl3, active compounds read low 1.04 | S. cerevisiae deletion strains, locus YLL001W, strain dnm1, active compounds read low 0.932 | S. cerevisiae deletion strains, locus YLL026W, active compounds read low 1.02 | S. cerevisiae deletion strains, locus YLL041C, strain sdh2, active compounds read low 1.05 | S. cerevisiae deletion strains, locus YLR027C, strain aat2, active compounds read low 0.976 | S. cerevisiae deletion strains, locus YLR221C, strain rsa3, active compounds read low 0.922 | S. cerevisiae deletion strains, locus YLR258W, strain gsy2, active compounds read low 0.986 | S. cerevisiae deletion strains, locus YLR357W, strain rsc2, active compounds read low 0.949 | S. cerevisiae deletion strains, locus YLR370C, strain arc18, active compounds read low 0.936 | S. cerevisiae deletion strains, locus YLR384C, strain iki3, active compounds read low 1.05 | S. cerevisiae deletion strains, locus YML120C, strain ndi1, active compounds read low 0.965 | S. cerevisiae deletion strains, locus YMR058W, strain fet3, active compounds read low 0.995 | S. cerevisiae deletion strains, locus YMR129W, active compounds read low 1.04 | S. cerevisiae deletion strains, locus YNL209W, strain ssb2, active compounds read low 1.03 | S. cerevisiae deletion strains, locus YNL248C, strain rpa49, active compounds read low 1.03 | S. cerevisiae deletion strains, locus YNL322C, strain KRE1 (second series), active compounds read low 0.962 | S. cerevisiae deletion strains, locus YNR049C, strain mso1, active compounds read low 1.03 | S. cerevisiae deletion strains, locus YOR070C, strain gyp1, active compounds read low 0.944 | S. cerevisiae deletion strains, locus YOR080W, strain dia2, active compounds read low 1.05 | S. cerevisiae deletion strains, locus YOR083W, strain WHI5, active compounds read low 0.931 | S. cerevisiae deletion strains, locus YOR265W, strain rbl2, active compounds read low 1.05 | S. cerevisiae deletion strains, locus YOR290C, strain snf2, active compounds read low 0.894 | S. cerevisiae deletion strains, locus YPL078C, strain atp4, active compounds read low 0.951 | S. cerevisiae deletion strains, locus YPL240C, strain hsp82, active compounds read low 1.03
active: S. cerevisiae deletion strains, locus YAL021C, strain ccr4, active compounds read low 0.844 | S. cerevisiae deletion strains, locus YAL026C, strain drs2, active compounds read low 0.6 | S. cerevisiae deletion strains, locus YBL061C, strain skt5, active compounds read low 1.09 [resistant] | S. cerevisiae deletion strains, locus YBR171W, strain sec66, active compounds read low 1.14 [resistant] | S. cerevisiae deletion strains, locus YCL016C, strain dcc1, active compounds read low 0.896 | S. cerevisiae deletion strains, locus YDR069C, strain doa4, active compounds read low 0.829 | S. cerevisiae deletion strains, locus YDR137W, strain rgp1, active compounds read low 0.174 | S. cerevisiae deletion strains, locus YDR195W, strain ref2 0.773 | S. cerevisiae deletion strains, locus YDR392W, strain spt3, active compounds read low 0.55 | S. cerevisiae deletion strains, locus YER016W, strain bim1, active compounds read low 0.909 | S. cerevisiae deletion strains, locus YER155C, strain BEM2 (second series), active compounds read low 0.705 | S. cerevisiae deletion strains, locus YFR010W, strain ubp6, active compounds read low 0.877 | S. cerevisiae deletion strains, locus YGL173C, strain kem1, active compounds read low 0.848 | [1] 0.7 | S. cerevisiae deletion strains, locus YHR079C, strain IRE1, active compounds read low 0.719 | S. cerevisiae deletion strains, locus YJL095W, strain BCK1 (second series), active compounds read low 0.91 | S. cerevisiae deletion strains, locus YJL095W, strain BCK1, active compounds read low 0.754 | S. cerevisiae deletion strains, locus YJL129C, strain trk1, active compounds read low 0.845 | S. cerevisiae deletion strains, locus YJL164C, strain tpk1, active compounds read low 0.915 | S. cerevisiae deletion strains, locus YJR066W, strain TOR1, active compounds read low 0.746 | S. cerevisiae deletion strains, locus YLR113W, strain HOG1, active compounds read low 0.66 | S. cerevisiae deletion strains, locus YLR262C, strain YPT6 (second series), active compounds read low 0.137 | S. cerevisiae deletion strains, locus YLR320W, strain mms22, active compounds read low 0.734 | S. cerevisiae deletion strains, locus YLR342W, strain FKS1, active compounds read low 0.0809 | S. cerevisiae deletion strains, locus YMR125W, strain sto1, active compounds read low 0.844 | S. cerevisiae deletion strains, locus YMR205C, strain PFK2, active compounds read low 0.78 | S. cerevisiae deletion strains, locus YMR231W, strain pep5, active compounds read low 0.176 | S. cerevisiae deletion strains, locus YNL071W, strain lat1, active compounds read low 0.746 | S. cerevisiae deletion strains, locus YNL183C, strain NPR1, active compounds read low 0.781 | S. cerevisiae deletion strains, locus YOR001W, strain rrp6, active compounds read low 0.761 | S. cerevisiae deletion strains, locus YOR106W, strain vam3, active compounds read low 0.736 | S. cerevisiae deletion strains, locus YOR231W, strain MKK1, active compounds read low 0.7 | S. cerevisiae deletion strains, locus YOR270C, strain vph1, active compounds read low 0.514 | S. cerevisiae deletion strains, locus YPL051W, strain arl3, active compounds read low 0.67 | S. cerevisiae deletion strains, locus YPL106C, strain sse1, active compounds read low 0.72 | S. cerevisiae deletion strains, locus YPL256C, strain CLN2, active compounds read low 0.695

N[C@@H](Cn1ccc(=O)[nH]c1=O)C(=O)O
inactive: [3] 0.988 | [4] 1.06 | [5] 1 | [6] 1 | [7] 0.995 | [8] 0.97 | [9] 0.978 | S. cerevisiae deletion strains, locus YNL128W, strain TEP1, active compounds read low 1 | [10] 1.03 | [11] 0.995 | [12] 1 | [13] 1.01 | [14] 0.975 | [15] 1.01 | [16] 0.998

CCOC(=O)c1ccc(Oc2ncc(C(F)(F)F)cc2Cl)cc1
inactive: [3] 1.04 | [17] 0.995 | [18] 0.957 | [19] 1 | [20] 0.996 | [21] 0.993 | [1] 0.829 | [22] 0.987 | [23] 0.98 | [8] 0.917 | [24] 0.889 | [25] 0.975 | [26] 1.08 | [27] 0.862 | [28] 1.04 | [29] 0.992 | [30] 0.988 | [9] 0.68 | [10] 1.01 | [31] 0.985 | [14] 0.986 | [32] 0.974 | [16] 1.08 | [33] 0.862 | [34] 1.17

CCOC(=O)c1ccc(N2CC3CCCCN3C2c2ccc(Cl)c(Cl)c2)cc1 (stereo not drawn)
active: [27] 0.744
inactive: [3] 0.989 | [17] 0.974 | S. cerevisiae deletion strains, locus YCL061C, strain MRC1, active compounds read low 0.991 | [18] 1 | S. cerevisiae deletion strains, locus YDL134C, strain PPH21, active compounds read low 1.01 | [19] 0.992 | [20] 0.993 | [21] 0.992 | [35] 1 | [1] 0.971 | [22] 0.992 | [2] 0.982 | [23] 1.01 | [8] 0.998 | [24] 0.889 | [25] 0.997 | [26] 0.97 | [28] 0.972 | [29] 0.984 | [30] 0.976 | [10] 0.997 | [31] 1.02 | [14] 1 | [32] 0.997 | [16] 0.922 | [33] 0.987 | [34] 0.893 | S. cerevisiae strains, strain wild type, active compounds read low 1.01

O=C(Cc1ccc(Cl)c(Cl)c1)N1CCCCC1CN1CCCC1 (stereo not drawn)
inactive: [4] 0.982 | [5] 1 | [19] 1.01 | [6] 1.01 | [7] 0.999 | [21] 1.01 | [35] 1.03 | [9] 0.999 | [10] 1.09 | [11] 1.02 | [12] 1.03 | [13] 0.999 | [14] 1.05 | [15] 1.05 | [16] 1.01
